# Assay results: PubChem BioAssay
# Several values for one entry are separate records, joined by “and”; a condition that tells them apart may be missing. Identical values can stand only once. Activity calls are given as the source filed them. Cut-off read from the data, not from the text of the source, unless noted: active = inhibition above about 80%; inactive = the rest.
# Columns and labels:
# [1] = growth inhibition, single agent or in combination, cell-based, chromothripsis tumors, cisplatin or BGB combos (AID 1671449); settings: LFS_MB_P medulloblastoma cells;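 note: cells exposed for 96 hours; 0% = vehicle DMSO and 100% = killing by high DMSO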
# [2] = growth inhibition, single agent and combos, cell-based, chromothripsis tumors, cisplatin or BGB combos (AID 1671450); settings: HDN33 neuroblastoma cells, stronger effect = higher value;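 note: cells exposed to compound for four days; 0% = vehicle DMSO and 100% = cell killing by high DMSO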
# [3] = growth inhibition, single agents and combos, ICB984, cell-based, cisplatin or BGB combos, synergistic combos for chromothripsis tumors (AID 1671451; call rule not given here;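 note: cells exposed for 96 hours before readout; 0% = vehicle DMSO and 100% = killing by high DMSO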); settings: ICB984 medulloblastoma cells, drug combinations, stronger effect = higher value
# [4] = growth inhibition, single agents and combos, LFS_MB_1R, cell-based, cisplatin or BGB combos, synergistic combos for chromothripsis tumors (AID 1671452); settings: LFS_MB_1R medulloblastoma cells, stronger effect = higher value;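 note: cells exposed for 96 hours before readout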
# [5] = growth inhibition, single agents and combos, HTB85, cell-based, BGB or cisplatin IC20 combos, synergistic combos for chromothripsis tumors (AID 1671453); settings: HTB85 osteosarcoma cells, drug combinations, stronger effect = higher value;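 note: cells exposed for 96 hours before readout; 0% = vehicle DMSO and 100% = high DMSO killing control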
# [6] = growth inhibition, single agents and combos, CRL2098, cell-based, BGB or cisplatin IC20 combos, synergistic combos for chromothripsis tumors (AID 1671454); settings: CRL2098 osteosarcoma cells, drug combinations, stronger effect = higher value;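 note: cells exposed for 96 h before readout; 0% = vehicle DMSO and 100% = killing by high DMSO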
# [7] = growth inhibition, single agents and combos, HD-MB03, cell-based, BGB or cisplatin IC20 combos, synergistic combos for chromothripsis tumors (AID 1671455; in the data active = inhibition above about 83%;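 note: 0% = vehicle DMSO and 100% = high DMSO as cytotoxic control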); settings: HD-MB03 medulloblastoma cells, stronger effect = higher value
# [8] = growth inhibition, single agents and combos, UWB1.289, cell-based, BGB or cisplatin combos, synergistic combos for chromothripsis tumors (AID 1671456); settings: UWB1.289 ovarian carcinoma cells, stronger effect = higher value;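 note: cells exposed to compound for four days; 0% = vehicle DMSO and 100% = killing by high DMSO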
# [9] = growth inhibition, single agents and combos, LFS_MB_2R, cell-based, cisplatin combos, synergistic combos for chromothripsis tumors (AID 1671457); settings: LFS_MB_2R medulloblastoma cells, stronger effect = higher value;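 note: cells exposed to compound for four days before readout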
# [10] = growth inhibition, MDA-MB-436, cell-based, BGB or cisplatin combos, synergistic combos for chromothripsis tumors (AID 1671458; call rule not given here;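 note: cells exposed for 96 hours; 0% = vehicle DMSO and 100% = killing by high DMSO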); settings: MDA-MB-436 breast carcinoma growth inhibition, drug combinations, stronger effect = higher value
# [11] = UWB1.289_BRCA1 ovarian cancer growth, cell-based, BGB or cisplatin combinations (AID 1671459); settings: UWB1.289 BRCA1 ovarian carcinoma, drug combinations, stronger effect = higher value
# [12] = drug combination toxicity in non-malignant astrocytes – cell-based, BGB or cisplatin IC20 combos, cytotoxicity control for chromothriptic childhood tumor combination screen (AID 1671460); settings: Human astrocytes, viability inhibition, drug combinations, at 0.5 µM, stronger effect = higher value;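 note: cells exposed to compounds for 96 hours before viability readout; 0% = vehicle and 100% = killing control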
# [13] = BT084 cell growth, single and combined drugs, ICGC_MB145, cisplatin and BGB IC40 combos (AID 1671461); settings: BT084 medulloblastoma cells, drug combinations, stronger effect = higher value;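 note: cells exposed to drugs for 96 hours; 0% = vehicle DMSO and 100% = high DMSO full killing control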
# [14] = RCMB18 cell growth, single agent and combined, cisplatin and BGB IC40 combos (AID 1671462); settings: RCMB18 medulloblastoma cells, stronger effect = higher value;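 note: cells exposed to compound for four days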
# [15] = CRL1545 cell growth, single agent and combined, cisplatin and BGB IC20 combos (AID 1671464); settings: CRL1545 osteosarcoma cells, stronger effect = higher value;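 note: cells exposed to compound for 96 hours before readout; 0% = vehicle DMSO and 100% = high DMSO killing control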
# [16] = measured here: combination with BGB IC40, at 0.05 µM
# [17] = measured here: with BGB IC20 combination, at 0.5 µM
# [18] = measured here: with cisplatin IC20 combination, at 0.5 µM
# [19] = measured here: combination with cisplatin, at 0.5 µM
# [20] = measured here: combination with cisplatin, at 5 µM
smiles,measurement,setting,value
O=C1C(=Cc2cccnc2)C(=O)c2ccccc21,inhibition,"[1]; at 0.5 µM, stronger effect = higher value",-18.2% (inactive)
same,inhibition,"[1]; measured here: combination with BGB IC20, at 0.005 µM",-17.1%
same,inhibition,"[1]; measured here: combination with BGB IC40, at 0.005 µM",67.5%
same,inhibition,[1]; [16],-27.5%
same,inhibition,"[1]; measured here: combination with cisplatin, at 0.5 µM, stronger effect = higher value",-45.6%
same,inhibition,"[1]; measured here: combination with cisplatin, at 5 µM, stronger effect = higher value",-16.1%
same,inhibition,"[2]; BGB combo, at 5 µM",-24.2%
same,inhibition,[2]; at 0.5 µM,-0.8% (inactive)
same,inhibition,"[2]; cisplatin combo, at 5 µM",-15.7%
same,inhibition,[2]; [17],-14.2%
same,inhibition,[2]; [18],14.1%
same,inhibition,"[2]; single agent, at 5 µM",-16.1%
same,inhibition,"[3]; BGB IC20 combo, at 0.005 µM",0.337%
same,inhibition,"[3]; BGB IC40 combo, at 0.005 µM",-13.1%
same,inhibition,"[3]; BGB IC40 combo, at 0.05 µM",-4.84%
same,inhibition,[3]; at 0.5 µM,-25.7% (inactive)
same,inhibition,"[3]; cisplatin combo, at 0.05 µM",-10.2%
same,inhibition,"[3]; cisplatin combo, at 0.5 µM",-37.3%
same,inhibition,"[3]; cisplatin combo, at 5 µM",-28.8%
same,inhibition,"[3]; measured here: 5 uM single agent, at 5 µM",-20.5%
same,inhibition,[4]; at 0.5 µM,-8.72% (inactive)
same,inhibition,[4]; [16],-20.3%
same,inhibition,[4]; [19],-8.61%
same,inhibition,[4]; [20],-32.8%
same,inhibition,[5]; at 0.5 µM,-5.81% (inactive)
same,inhibition,"[5]; measured here: with BGB IC20, at 0.5 µM",0.006%
same,inhibition,"[5]; measured here: with BGB IC20, at 5 µM",-4.06%
same,inhibition,"[5]; measured here: with cisplatin IC20, at 0.5 µM",-17.7%
same,inhibition,"[5]; measured here: with cisplatin IC20, at 5 µM",0.224%
same,inhibition,"[5]; single agent, at 5 µM",6.13%
same,inhibition,[6]; at 0.5 µM,-26.6% (inactive)
same,inhibition,"[6]; measured here: combination with BGB at IC20, at 0.5 µM",-25.9%
same,inhibition,"[6]; measured here: combination with cisplatin at IC20, at 0.5 µM",-22.2%
same,inhibition,[7]; at 0.5 µM,-8.47% (inactive)
same,inhibition,"[7]; measured here: combo with BGB at IC20, at 0.5 µM",-12%
same,inhibition,"[7]; measured here: combo with cisplatin at IC20, at 0.5 µM",-5.96%
same,inhibition,[8]; at 0.5 µM,0.75% (inactive)
same,inhibition,"[8]; measured here: inhibition with BGB combination, at 0.05 µM",2.81%
same,inhibition,"[8]; measured here: inhibition with cisplatin combination, at 0.05 µM",-5.97%
same,inhibition,[9]; at 0.5 µM,-15.3% (inactive)
same,inhibition,[9]; [19],-19.2%
same,inhibition,[9]; [20],-18.7%
same,inhibition,[10]; at 0.5 µM,-13.9% (inactive)
same,inhibition,"[10]; measured here: BGB combination, at 0.5 µM",-13.8%
same,inhibition,"[10]; measured here: BGB combination, at 5 µM",-19.4%
same,inhibition,"[10]; measured here: cisplatin combination, at 0.5 µM",-27.6%
same,inhibition,"[10]; measured here: cisplatin combination, at 5 µM",-23.4%
same,inhibition,"[11]; BGB combination, concentration series, at 5 µM",-3.65%
same,inhibition,[11]; at 0.5 µM,-0.75% (inactive)
same,inhibition,"[11]; cisplatin combination, concentration series, at 5 µM",4.94%
same,inhibition,[12],5.07% (inactive)
same,inhibition,[12]; measured here: combo with BGB IC20,-3.05%
same,inhibition,[12]; measured here: combo with cisplatin IC20,0.407%
same,inhibition,[13]; at 0.5 µM,-7.01% (inactive)
same,inhibition,"[13]; cisplatin combination, at 0.5 µM",-1.5%
same,inhibition,"[13]; cisplatin combination, at 5 µM",-101%
same,inhibition,"[13]; measured here: BGB IC40 combination 0.05 uM, at 0.05 µM",-30.3%
same,inhibition,"[13]; single agent, at 5 µM",9.68%
same,inhibition,[14]; at 0.5 µM,-13.1% (inactive)
same,inhibition,"[14]; cisplatin combo, at 5 µM",4.14%
same,inhibition,"[14]; measured here: BGB IC40 combination, at 0.05 µM",-19.1%
same,inhibition,[14]; [19],-37%
same,inhibition,"[14]; single agent, at 5 µM",-5.07%
same,inhibition,[15]; at 0.5 µM,3.87% (inactive)
same,inhibition,[15]; [17],-10.3%
same,inhibition,[15]; [18],9.52%
same,inhibition,"[15]; single agent, at 0.05 µM",-45.6%
same,inhibition,"[15]; single agent, at 5 µM",-28.3%
CCc1c2c(nc3ccc(OC(=O)N4CCC(N5CCCCC5)CC4)cc13)-c1cc3c(c(=O)n1C2)COC(=O)C3(O)CC (stereo not given),inhibition,[1]; [16],-19.5% and -4.73% and -44.6%
same,inhibition,[13]; at 0.5 µM,-22.5% (inactive) and 1.41% (inactive) and -20.7% (inactive)
